Targets with a hit are over-represented here; the source holds about 8,800 in all. About 0.5% of all pairs of compound and target were hits.
Assays:
Test in all cases: log2 fold change, soluble protein after heating vs DMSO (PISA); higher = thermal stabilisation; K562 lysate, 10 uM; active = over 0.2 and 3.5 SD of the protein, either way, in both replicates (recomputed)
erlotinib = compound: C#Cc1cccc(Nc2ncnc3cc(OCCOC)c(OCCOC)cc23)c1 [erlotinib]
In short: (§1)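 Following dounce homogenisation of K562 pellets in PBS pH 7.4 with 1 mM MgCl2, crude extract at 1 mg/mL protein was incubated for 30 min with 10 μM compound. Aliquots were then heated for 3 min over 48°C-58°C and pooled, NP-40 was added to 0.5% at 4°C, and soluble protein was recovered as the supernatant at 21,000xg for 90 min. Channel-sum-equalised TMTpro 16plex LC-MS/MS quantified this protein. Each value, from duplicates, is a log-two fold change in thermal stability relative to solvent controls.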

[1] = compound: C/C(=N\NC(=O)C1=CC(=CC=C1)S(=O)(=O)N2CCOCC2)/C3=C(C=CC(=C3)Cl)O
In short: as §1

[2] = compound: C1=CC(=CC=C1C2=NC3=C(N2)C=C(C=C3)C(=O)N)OC4=CC=C(C=C4)Cl
In short: as §1

[3] = compound: C1=CC2=C(C=CC(=C2)/C=C\3/C(=O)NC(=NCC4=CC=CS4)S3)N=C1
In short: as §1

[4] = compound: C1=CC2=NC=CN=C2C=C1/C=C/3\C(=O)NC(=O)S3
In short: as §1

[5] = compound: C1=CC=C(C=C1)C2=NC(=C(N2)C3=CC=NC=C3)C4=CC(=C(C=C4)Cl)O
In short: as §1

[6] = compound: C1=CC=C2C(=C1)C3=NNC4=CC=CC(=C43)C2=O
In short: as §1

[7] = compound: C1CCN(C1)C(=O)NC2=CC=CC(=C2)NC3=NC=C(C(=N3)NCCC4=CN=CN4)Br
In short: as §1

[8] = compound: C1CN(CCC1(CC2=CC=C(C=C2)Cl)N)C3=NC=NC4=C3C=CN4
In short: as §1

IRAK-1-4 Inhibitor I = compound: C1COCCN1CCN2C3=CC=CC=C3N=C2NC(=O)C4=CC(=CC=C4)[N+](=O)[O-] [IRAK-1-4 Inhibitor I]
In short: as §1

ibrutinib = compound: C=CC(=O)N1CCC[C@@H](n2nc(-c3ccc(Oc4ccccc4)cc3)c3c(N)ncnc32)C1 [ibrutinib]
In short: as §1

[9] = compound: CC(=O)c1cnc2ccc(-c3cc(Cl)c(O)c(Cl)c3)nc2c1N[C@H]1CC[C@H](CN(C)C)CC1
In short: as §1

ralimetinib = compound: CC(C)(C)Cn1c(N)nc2ccc(-c3[nH]c(C(C)(C)C)nc3-c3ccc(F)cc3)nc21 [ralimetinib]
In short: as §1

[10] = compound: CC(C)(O)CC(=O)NCCn1ccc2ncnc(Nc3ccc(Oc4cccc(C(F)(F)F)c4)c(Cl)c3)c21
In short: as §1

[11] = compound: CC(C)C1=C2N=C(C=C(N2N=C1)NCC3=CC=CC=C3)NCCCCCCN
In short: as §1

[12] = compound: CC1=C(C(CC(=O)N1)C2=CC=C(C=C2)C(F)(F)F)C(=O)NC3=C(C=C4C(=C3)C=NN4)F
In short: as §1

[13] = compound: CC1=C(C2=C(C=C1)C(=O)C3=CC=CC=C3N2CCCN)C
In short: as §1

[14] = compound: CC1=C(C=C(C=C1)NC(=O)C2=CC(=CC=C2)C(C)(C)C#N)NC3=CC4=C(C=C3)N=CN(C4=O)C
In short: as §1

[15] = compound: CC1=C(C=C(C=C1)NC(=O)C2=CC(=CC=C2)N(C)C)NC(=O)C3=CC=C(C=C3)O
In short: as §1

[16] = compound: CC1=CC=C(C=C1)SC2=C3C=C(SC3=CN=C2)C(=O)N
In short: as §1

Measured: log2 fold change

HNRNPUL2 (UniProt Q1KMD3)
Chain of UniProt Q1KMD3 (Q1KMD3 whole entry, looked up): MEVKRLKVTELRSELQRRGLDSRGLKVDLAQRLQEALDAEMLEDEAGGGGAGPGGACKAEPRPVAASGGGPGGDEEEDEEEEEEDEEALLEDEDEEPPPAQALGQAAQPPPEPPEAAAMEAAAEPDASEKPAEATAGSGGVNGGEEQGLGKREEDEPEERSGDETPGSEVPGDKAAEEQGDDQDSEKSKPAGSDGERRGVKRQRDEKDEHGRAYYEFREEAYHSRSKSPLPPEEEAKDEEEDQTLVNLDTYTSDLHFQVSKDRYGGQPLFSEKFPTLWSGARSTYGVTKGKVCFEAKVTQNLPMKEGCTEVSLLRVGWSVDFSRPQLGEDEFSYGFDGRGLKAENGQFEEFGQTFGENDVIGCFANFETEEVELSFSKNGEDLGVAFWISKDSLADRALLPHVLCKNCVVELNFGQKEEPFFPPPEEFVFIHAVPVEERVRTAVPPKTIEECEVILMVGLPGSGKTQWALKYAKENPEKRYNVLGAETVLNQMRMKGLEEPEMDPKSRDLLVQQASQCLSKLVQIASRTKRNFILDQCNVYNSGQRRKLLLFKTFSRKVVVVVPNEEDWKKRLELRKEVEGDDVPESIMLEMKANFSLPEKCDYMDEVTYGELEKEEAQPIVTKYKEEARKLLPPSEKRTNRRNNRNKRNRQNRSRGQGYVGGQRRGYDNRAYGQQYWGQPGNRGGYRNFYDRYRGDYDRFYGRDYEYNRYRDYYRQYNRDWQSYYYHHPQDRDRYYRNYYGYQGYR
inactive: erlotinib -0.006 | [1] -0.002 | [2] 0.02 | [3] -0.004 | [4] -0.035 | [5] -0.006 | [6] -0.014 | [7] -0.001 | [8] -0.022 | IRAK-1-4 Inhibitor I -0.003 | ibrutinib -0.019 | ralimetinib -0.018 | [10] -0.02 | [11] 0.021 | [12] -0.022 | [13] -0.03 | [14] 0.011 | [15] 0.032 | [16] 0
active: [9] -0.674

GON4L (UniProt Q3T8J9)
inactive: erlotinib -0.003 | [1] 0.016 | [2] 0.061 | [3] -0.038 | [4] -0.074 | [5] 0.053 | [6] 0.057 | [7] 0.026 | [8] -0.052 | IRAK-1-4 Inhibitor I -0.039 | ibrutinib 0.026 | [9] 0.022 | ralimetinib 0.029 | [10] -0.042 | [11] -0.04 | [12] -0.02 | [13] -0.017 | [14] 0.01 | [15] 0.002 | [16] -0.044

GSK3A (UniProt P49840)
Chain of UniProt P49840 (P49840 whole entry, looked up): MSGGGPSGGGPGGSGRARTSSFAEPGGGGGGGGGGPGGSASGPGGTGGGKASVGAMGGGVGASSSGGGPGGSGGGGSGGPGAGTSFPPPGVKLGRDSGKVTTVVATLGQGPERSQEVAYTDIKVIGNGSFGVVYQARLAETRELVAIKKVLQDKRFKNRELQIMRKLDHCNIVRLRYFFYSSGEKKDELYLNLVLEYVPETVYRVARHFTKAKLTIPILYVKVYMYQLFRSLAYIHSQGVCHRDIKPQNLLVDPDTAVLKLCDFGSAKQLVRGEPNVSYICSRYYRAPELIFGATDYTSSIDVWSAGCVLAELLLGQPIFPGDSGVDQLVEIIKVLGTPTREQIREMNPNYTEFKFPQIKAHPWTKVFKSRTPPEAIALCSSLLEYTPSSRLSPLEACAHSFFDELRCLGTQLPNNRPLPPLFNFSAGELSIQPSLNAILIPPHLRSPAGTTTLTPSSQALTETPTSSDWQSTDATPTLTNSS
inactive: erlotinib -0.029 | [1] -0.103 | [2] -0.034 | [3] 0.069 | [4] 0.066 | [5] 0.295 | [6] 0.182 | [7] 0.163 | [8] 0.018 | IRAK-1-4 Inhibitor I -0.014 | ibrutinib -0.01 | [9] 0.146 | ralimetinib 0.022 | [10] -0.001 | [11] -0.045 | [12] -0.017 | [13] 0.01 | [14] -0.109 | [15] -0.007 | [16] 0.207

ISCA1 isoform 2 (UniProt Q9BUE6)
Chain of UniProt Q9BUE6 (Q9BUE6 whole entry, looked up): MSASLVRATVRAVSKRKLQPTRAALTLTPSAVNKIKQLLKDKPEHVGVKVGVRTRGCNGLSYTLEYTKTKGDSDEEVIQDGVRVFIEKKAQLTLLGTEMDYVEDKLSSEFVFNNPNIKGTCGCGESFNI
inactive: erlotinib -0.025 | [1] -0.036 | [2] 0.021 | [3] -0.007 | [4] -0.04 | [5] -0.033 | [6] -0.013 | [7] 0.003 | [8] -0.031 | IRAK-1-4 Inhibitor I 0.031 | ibrutinib 0.049 | [9] -0.001 | ralimetinib 0.04 | [10] -0.028 | [11] -0.069 | [12] -0.276 | [13] -0.006 | [14] 0.031 | [15] -0.029 | [16] -0.016

GIT1 (UniProt Q9Y2X7)
Chain of UniProt Q9Y2X7 (Q9Y2X7 whole entry, looked up): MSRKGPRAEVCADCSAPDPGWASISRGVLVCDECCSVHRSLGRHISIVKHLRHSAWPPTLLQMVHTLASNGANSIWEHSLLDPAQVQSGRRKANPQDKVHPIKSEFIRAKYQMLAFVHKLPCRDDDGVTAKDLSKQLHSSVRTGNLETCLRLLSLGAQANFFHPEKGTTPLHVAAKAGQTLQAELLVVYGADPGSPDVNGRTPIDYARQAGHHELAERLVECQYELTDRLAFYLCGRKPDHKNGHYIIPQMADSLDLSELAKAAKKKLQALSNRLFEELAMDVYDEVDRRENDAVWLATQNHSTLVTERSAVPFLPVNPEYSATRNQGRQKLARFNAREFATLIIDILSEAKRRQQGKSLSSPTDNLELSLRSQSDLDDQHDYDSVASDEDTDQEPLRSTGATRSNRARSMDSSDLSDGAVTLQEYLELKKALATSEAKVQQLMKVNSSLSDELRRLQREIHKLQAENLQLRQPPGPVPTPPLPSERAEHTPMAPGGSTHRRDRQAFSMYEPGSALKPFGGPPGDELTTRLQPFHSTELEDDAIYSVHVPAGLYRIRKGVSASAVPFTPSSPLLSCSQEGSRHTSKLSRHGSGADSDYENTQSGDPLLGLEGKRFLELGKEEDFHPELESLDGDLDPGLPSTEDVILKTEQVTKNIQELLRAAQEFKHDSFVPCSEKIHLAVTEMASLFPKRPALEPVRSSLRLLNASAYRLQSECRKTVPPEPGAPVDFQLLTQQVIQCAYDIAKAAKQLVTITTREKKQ
inactive: erlotinib -0.003 | [1] 0.011 | [2] -0.039 | [3] 0.054 | [4] -0.014 | [5] -0.014 | [6] -0.009 | [7] 0 | [8] -0.011 | IRAK-1-4 Inhibitor I 0.017 | ibrutinib 0.075 | [9] -0.002 | ralimetinib -0.042 | [10] 0.033 | [11] -0.004 | [12] -0.074 | [13] -0.012 | [14] 0.044 | [15] -0.007 | [16] 0.024

HNRNPD isoform 2 (UniProt Q14103)
Chain of UniProt Q14103 (Q14103 whole entry, looked up): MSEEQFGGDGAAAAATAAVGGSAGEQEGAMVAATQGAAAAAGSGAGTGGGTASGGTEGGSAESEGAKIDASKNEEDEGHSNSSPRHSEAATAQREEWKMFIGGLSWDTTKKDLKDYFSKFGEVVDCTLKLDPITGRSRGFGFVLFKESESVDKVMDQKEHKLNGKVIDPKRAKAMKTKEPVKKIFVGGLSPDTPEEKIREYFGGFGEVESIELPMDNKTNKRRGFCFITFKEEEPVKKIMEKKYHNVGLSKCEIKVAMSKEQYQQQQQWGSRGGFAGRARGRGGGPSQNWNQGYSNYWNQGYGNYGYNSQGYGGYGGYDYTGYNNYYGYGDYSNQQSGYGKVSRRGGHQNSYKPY
inactive: erlotinib -0.001 | [1] -0.014 | [2] -0.022 | [3] -0.027 | [4] 0.049 | [5] 0.014 | [6] -0.023 | [7] 0.012 | [8] -0.009 | IRAK-1-4 Inhibitor I 0.018 | ibrutinib 0 | [9] -0.142 | ralimetinib -0.039 | [10] -0.01 | [11] 0.016 | [12] -0.046 | [13] 0.001 | [14] 0.034 | [15] -0.014 | [16] -0.011

GNE isoform 2 (UniProt Q9Y223)
Chain of UniProt Q9Y223 (Q9Y223 whole entry, looked up): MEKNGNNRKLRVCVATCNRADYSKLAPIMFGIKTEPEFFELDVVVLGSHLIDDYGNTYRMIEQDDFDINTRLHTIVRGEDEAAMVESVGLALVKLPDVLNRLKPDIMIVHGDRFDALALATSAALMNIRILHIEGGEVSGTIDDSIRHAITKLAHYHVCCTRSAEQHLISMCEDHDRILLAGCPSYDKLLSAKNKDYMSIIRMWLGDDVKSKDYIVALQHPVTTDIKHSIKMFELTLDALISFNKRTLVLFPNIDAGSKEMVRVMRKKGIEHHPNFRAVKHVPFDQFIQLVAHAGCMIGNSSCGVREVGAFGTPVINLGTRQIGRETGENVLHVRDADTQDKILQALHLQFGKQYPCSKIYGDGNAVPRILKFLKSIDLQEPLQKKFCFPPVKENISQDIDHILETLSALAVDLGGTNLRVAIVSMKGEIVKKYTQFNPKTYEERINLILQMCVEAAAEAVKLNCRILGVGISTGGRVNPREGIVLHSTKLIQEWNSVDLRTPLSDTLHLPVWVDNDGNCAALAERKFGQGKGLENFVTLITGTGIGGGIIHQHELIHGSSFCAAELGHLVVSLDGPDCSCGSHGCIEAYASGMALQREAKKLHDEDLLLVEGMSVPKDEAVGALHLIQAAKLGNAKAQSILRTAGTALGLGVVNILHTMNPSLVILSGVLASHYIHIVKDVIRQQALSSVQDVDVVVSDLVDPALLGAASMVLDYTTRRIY
inactive: erlotinib 0.035 | [1] -0.067 | [2] -0.042 | [3] -0.032 | [4] 0.011 | [5] 0.064 | [6] -0.031 | [7] -0.024 | [8] 0.023 | IRAK-1-4 Inhibitor I -0.042 | ibrutinib -0.036 | [9] 0.009 | ralimetinib 0.033 | [10] -0.036 | [11] -0.007 | [12] -0.011 | [13] -0.036 | [14] -0.001 | [15] 0.069 | [16] 0.009

GRK2 (UniProt P25098)
Chain of UniProt P25098 (P25098 whole entry, looked up): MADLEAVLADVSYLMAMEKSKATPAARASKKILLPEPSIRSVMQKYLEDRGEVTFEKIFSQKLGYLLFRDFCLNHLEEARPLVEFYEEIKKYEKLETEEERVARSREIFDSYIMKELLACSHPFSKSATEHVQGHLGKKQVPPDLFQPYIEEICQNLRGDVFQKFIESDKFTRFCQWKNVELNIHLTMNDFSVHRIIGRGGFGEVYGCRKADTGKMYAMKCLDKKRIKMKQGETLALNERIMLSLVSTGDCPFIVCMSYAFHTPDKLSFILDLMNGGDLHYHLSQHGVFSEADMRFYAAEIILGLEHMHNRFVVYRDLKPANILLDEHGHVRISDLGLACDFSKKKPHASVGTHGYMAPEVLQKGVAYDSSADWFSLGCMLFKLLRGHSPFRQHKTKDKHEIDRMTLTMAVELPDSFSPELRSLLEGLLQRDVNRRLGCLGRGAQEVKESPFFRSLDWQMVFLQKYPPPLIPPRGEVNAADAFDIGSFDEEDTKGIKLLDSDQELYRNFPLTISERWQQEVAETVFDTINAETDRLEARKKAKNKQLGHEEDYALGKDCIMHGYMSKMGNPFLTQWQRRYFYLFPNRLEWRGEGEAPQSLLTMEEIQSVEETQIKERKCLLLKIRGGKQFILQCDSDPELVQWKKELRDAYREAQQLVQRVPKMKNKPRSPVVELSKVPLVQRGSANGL
active: [8] 0.536
inactive: erlotinib 0.023 | [1] 0.028 | [2] 0.015 | [3] 0.115 | [4] -0.005 | [5] -0.025 | [6] -0.098 | [7] -0.026 | IRAK-1-4 Inhibitor I -0.002 | ibrutinib 0.002 | [9] 0.011 | ralimetinib 0.006 | [10] 0.036 | [11] 0 | [12] 0.151 | [13] 0.014 | [14] -0.048 | [15] 0.007 | [16] -0.031
